Source: PubChem
In the library only some 6% were active in any assay of this set; here they are far more common.
Tau fluor counter – counter-screen for tau fibril formation inhibitors; tau K18 P301L Alexa594 fluorescence, heparin fibrillization; Potency, µM (top dose mostly 57.7 µM), for inactives: at the highest dose activity change, negative = decrease; 0.93% of 280,000 active; note: nearly all actives have a fitted effect of over 55% in size
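Human K18 P301L tau (15 uM unlabeled plus 0.24 uM Alexa 594-labeled, final) in 100 mM sodium acetate pH 7 was mixed with compound and 20 uM heparin and incubated 6 hr at 37 C.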
PLK1 PBD block – PLK1 (human) polo-box domain binding inhibition | P53350 | 2.8% of 360,000 active | Plk1 PBD binding of FITC phosphopeptide, fluorescence polarization | Potency, µM, without a hit: max response, negative = inhibition, usual class: inhibitors; note: series mostly up to about 57 µM; nearly all actives have a fitted effect of over 65% in size
Target sequence (P53350 whole entry, looked up, the tested form may be a part): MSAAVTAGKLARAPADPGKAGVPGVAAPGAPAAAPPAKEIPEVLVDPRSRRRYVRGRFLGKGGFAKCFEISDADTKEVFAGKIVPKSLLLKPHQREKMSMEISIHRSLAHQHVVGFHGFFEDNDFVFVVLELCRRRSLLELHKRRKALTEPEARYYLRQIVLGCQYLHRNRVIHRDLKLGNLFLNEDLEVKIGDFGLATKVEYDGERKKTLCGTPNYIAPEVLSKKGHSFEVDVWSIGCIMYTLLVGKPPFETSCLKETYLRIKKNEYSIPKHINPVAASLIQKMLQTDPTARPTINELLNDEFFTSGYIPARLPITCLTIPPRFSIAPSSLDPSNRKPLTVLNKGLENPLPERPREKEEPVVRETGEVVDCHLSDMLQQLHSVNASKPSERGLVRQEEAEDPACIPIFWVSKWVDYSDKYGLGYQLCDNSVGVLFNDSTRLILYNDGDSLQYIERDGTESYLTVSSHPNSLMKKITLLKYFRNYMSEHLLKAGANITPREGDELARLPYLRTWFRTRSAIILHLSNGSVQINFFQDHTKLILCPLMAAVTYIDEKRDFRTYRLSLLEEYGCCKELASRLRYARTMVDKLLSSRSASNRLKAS
VDR inhibitor – blocks the human vitamin D receptor. P11473. VDR-SRC2-3 peptide fluorescence polarization, 2 h. Potency, µM, for the others: max response, negative = inhibition, hits mostly inhibitors. 0.93% of 400,000 active. AID 504847
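Reagent solutions, kept cold and dark, are dispensed first; compounds are then pinned in at 23 nl, plates briefly spun, and incubated 2 h at ambient temperature. Inhibition of VDR–SRC2-3 peptide binding is read by fluorescence polarization.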
Tau fibril ThT – inhibitors of human tau fibril formation, thioflavin T binding | P10636 | Potency, µM (doses to about 57.4 µM), inactives show top-dose activity, negative = inhibition, hits mostly inhibitors | recombinant tau K18 P301L, heparin-induced fibrillization, ThT fluorescence | AID 1460 | 2.1% of 270,000 active; note: nearly all actives have a fitted effect of over 55% in size
Target sequence (P10636 561-689 P618L limits assumed): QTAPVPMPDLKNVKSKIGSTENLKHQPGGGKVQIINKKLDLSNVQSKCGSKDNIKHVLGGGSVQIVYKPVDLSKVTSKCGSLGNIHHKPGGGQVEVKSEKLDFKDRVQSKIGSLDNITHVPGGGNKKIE
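ThT emission at 510 nm, taken 1 hr after adding 30 uM dye, quantifies aggregates formed when 20 uM heparin acts on human tau K18 P301L for 6 hr at 37 C.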
Sfp PPTase inh – inhibitors of Bacillus subtilis Sfp phosphopantetheinyl transferase; Q9F4F7; Biochemical Sfp PPTase activity, qHTS; Potency, µM, inactives show largest response in the series, negative = inhibition, usual class: inhibitors; 3.5% of 310,000 active; AID 1490;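 note: the enzyme is Sfp with the accession as filed and its product quenches rhodamine fluorescence; 0% = enzyme reaction without inhibitor and -100% = no enzyme wells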
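Sfp 15 nM + cpd, 15 min RT; start w/ rhodamine-CoA 5 uM, BHQ-2-YbbR 12.5 uM (final); 50 mM Hepes pH 7.6, 10 mM MgCl2, 0.01% NP-40, 0.01% BSA; read 525/598 nm at 0 and 30 min.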
Tau FP inhib – blocks human tau fibril formation measured by polarization | P10636 | K18 P301L tau heparin fibrillization, Alexa594 FP, 6 h | Potency, µM (titrated, usually from 57.7 µM), inactives show at the highest dose activity, negative = inhibition, most hits filed as inhibitors | 0.39% of 280,000 active; note: nearly all actives have a fitted effect of over 55% in size
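Steps: dispense K18 P301L tau (15 uM plus 0.24 uM Alexa 594 tracer, final) in pH 7 sodium acetate; add compound; add heparin (20 uM final); incubate 6 hr, 37 C; add ThT (30 uM final); after 1 hr ambient, read FP.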
TbPYK inh – confirmation of Trypanosoma brucei pyruvate kinase inhibitors; shares compounds with PLK1 PBD block; 67% of 890 active; Potency, µM (highest dose often 76.9 µM), without a hit: at the highest dose activity change, negative = inhibition, most hits filed as inhibitors; recombinant TbPYK, Kinase-Glo ATP luminescence; note: nearly all actives have a fitted effect of over 70% in size
TbPYK ADP-Glo – orthogonal confirmation of Trypanosoma brucei pyruvate kinase inhibitors | Potency, µM (doses to about 76.9 µM), inactives show at the top dose activity change, negative = inhibition, hits mostly inhibitors | recombinant TbPYK, ADP-Glo luminescence, 60 min | shares compounds with PLK1 PBD block | 62% of 890 active; note: nearly all actives have a fitted effect of over 75% in size
* = called active by the depositor; ? = inconclusive; / = no result shown; [ ] = dose if it differs, or a comment. Calls come from the whole dose curve; as a rule, active = well fitted curve in the direction sought with a large enough effect; inconclusive = small, poorly fitted or top-dose-only effect, or another doubt; inactive = no such curve, though single readings can be large; an effect the other way counts as inactive or inconclusive. Unless noted, % is set by controls: 0 for no effect and ±100 for the full control effect; potency is the fitted concentration of half-maximal effect.

SMILES	Tau fluor counter	PLK1 PBD block	VDR inhibitor	Tau fibril ThT	Sfp PPTase inh	Tau FP inhib	TbPYK inh	TbPYK ADP-Glo
COC(=O)c1ccc2nc(-c3ccco3)c(Cc3ccccc3)n2c1	/	?	/	/	/	/	13µM*	14µM*
COc1cc2c(cc1OC)C1(O)C(=O)c3ccc(O)c(C(=O)O)c3OC1CO2 (stereo not given)	-12%	/	7%	-4%	-19%	-1%	/	/
CC(=O)OC[C@@H]1O[C@@H](O/N=C2/C[C@@H](O)[C@@H](O)[C@@H]3[C@@H]4C(=O)N(C[C@@H]5CCCO5)C(=O)[C@H]4CC[C@@H]23)[C@H](OC(C)=O)[C@H](OC(C)=O)[C@@H]1OC(C)=O	-8%[11.6 µM]	/	/	-7%[11.5 µM]	-7%	-2%[11.6 µM]	/	/
CCN(CC)S(=O)(=O)c1ccc(N2CCOCC2)c(NC(=O)c2ccccc2)c1	3%	-5%	15%	4%	-4%	-4%	/	/
O=C1NC(=O)/C(=C\c2ccc(O)cc2O)S1	-28%	-26%	-25%	?	?	-6%	28µM*	28µM*
CC1=C/C(=C(/c2cc(C)c(O)c(Br)c2)c2ccccc2S(=O)(=O)O)C=C(Br)C1=O	/	?	102%	/	-21%	/	22µM*	10%
CSc1nsc(SC)c1NC(=O)N1CCCC1	1%	-9%	-19%	1%	-30%	-2%	?	32µM*
CC1(C)OC(=O)C(=Cc2ccc(-c3ccc(Cl)c(C(=O)O)c3)o2)C(=O)O1	7%	1.7µM*	?	-3%	79µM*	-2%	7.1µM*	18µM*
CC1(C)CC(c2nc(-c3ccc(Cl)cc3)cs2)CCS1 (stereo not given)	-12%	-1%	8%	-10%	8%	0%	/	/
COc1cc(/C=N/NC(=O)C2COc3ccccc3O2)ccc1O (stereo not given)	-19%	-10%	-8%	?	8%	-2%	/	/
COC1=CC(=O)C(C2CC(=O)c3c(O)cc(O)cc3O2)=CC1=O (stereo not given)	/	4.2µM*	79µM*	/	/	/	16µM*	28µM*
CCCCCC(=O)N1C[C@@H](O)[C@H](n2cc(-c3ccc(F)cc3)nn2)C[C@@H]1c1ccccc1	/	-12%	/	/	/	/	/	/
Cc1ccc(NC(=O)c2ccc(Cl)c(N3C(=O)C=CC3=O)c2)cc1	-2%	3.4µM*	18µM*	3%	2.8µM*	-13%	5.6µM*	13µM*
CCCS(=O)(=O)NC(=O)C1(C)CCCN(C(=O)c2cccc(C(F)(F)F)c2)C1 (stereo not given)	/	-2%	/	/	/	/	/	/
CCOC(=O)N1CCN(Cc2nc3cc([N+](=O)[O-])ccc3n2C(C)C)CC1	-4%	/	16%	1%	/	6%	/	/
O=C(NCc1cccnc1)C1CC(c2ccccc2O)=NO1 (stereo not given)	/	-8%	-1%	/	-29%	/	/	/
Cc1cc(C)c(CN2CCN(C(=O)Cn3cnc4c(OCc5ccccc5)ncnc43)CC2)c(C)c1	/	-11%	0%	/	/	/	/	/
COc1ccc(CCNC(=O)CCCOc2ccc(Cl)cc2)cc1OC	/	-16%	-6%	/	8%	/	/	/
C/C(N)=C(/C#N)C(=O)CSc1nc2ccccc2[nH]1	-4%	-9%	-3%	-12%	2%	7%	/	/
CCOC(=O)C1CCN(C(=O)C2CCN(c3nnc(C)c4c(C)n(-c5ccccc5)nc34)CC2)CC1	12%	/	11%	15%	/	2%	/	/
Oc1ccc(N2CCN(c3nc(-c4cccs4)nc4ccccc34)CC2)cc1	14µM*[quencher]	0%	-3%	/	?	5%	?	35µM*
Cc1ccc(S(=O)(=O)NNc2ccccc2)c(C)c1	-14%	21µM*	?	22µM*	18µM*	?	16µM*	?
CC1(C)CC(=O)C(CC(=O)Nc2ccc(S(N)(=O)=O)cc2)=C(O)C1	-6%	-7%	4%	-10%	-1%	0%	/	/
COc1ccc(CCCNC(=O)C2(C)Cc3c(-c4ccc5c(c4)OCO5)ccnc3O2)cc1 (stereo not given)	/	3%	/	/	/	/	/	/
Cc1ccc(C(=O)c2c(N)c(C(=O)Nc3ccccc3Cl)c3ccccn23)cc1	-13%	/	15%	-6%	/	-11%	/	/
SMILES	Tau fluor counter	PLK1 PBD block	VDR inhibitor	Tau fibril ThT	Sfp PPTase inh	Tau FP inhib	TbPYK inh	TbPYK ADP-Glo
COc1cc(C2CC(=O)N3CN(Cc4ccco4)CSC3=C2C#N)ccc1OCc1ccccc1 (stereo not given)	?	?	?	20µM*	3.5µM*	?	?	1µM*
O=C1c2sc3nc4ccccc4n3c2C(=O)N1c1ccccc1Cl	-29%	12µM*	-4%	28µM*	40µM*	?	6.3µM*	16µM*
Cc1ccc(/C=C/C(=O)N2CCN(S(=O)(=O)c3ccc(C)c(C)c3)CC2)o1	-5%	24µM*	?	?	18µM*	-18%	13µM*	16µM*
CC(Oc1ccccc1Cl)C(=O)Nc1ccc(S(=O)(=O)N2CCN(C)CC2)cc1 (stereo not given)	/	19µM*	?	/	/	/	?	?
Cc1ccc(-n2c(N)c(C(=O)N3CCN(C)CC3)sc2=S)cc1	-11%	3µM*	25µM*	?	-93%	?	0.63µM*	4.5µM*
CCOc1ccc(C(=O)c2cccs2)cc1	-5%	?	2%	-5%	7%	-4%	/	/
C[C@@H]1O[C@@H](O[C@@H]2[C@@H](O)[C@H](OCCc3ccc(O)c(O)c3)O[C@H](CO)[C@H]2OC(=O)/C=C/c2ccc(O)c(O)c2)[C@H](O)[C@H](O)[C@H]1O	/	0%	-14%	/	/	/	32µM*	?
CCN1/C(=C2\C(=O)N(C)C(=S)N2C)C=Cc2ccccc21	-12%	0%	0%	?	-6%	0%	?	?
COc1ccc(CN(C(=O)/C=C/C(=O)c2ccc(OC)cc2O)C(C(=O)NC2CCCCC2)c2ccncc2)cc1 (stereo not given)	-13%	-1%	-22%	-14%	-3%	2%	/	/
O=C1N(Cc2ccccc2)CC2(Br)COCOC12O (stereo not given)	/	2.7µM*	?	/	/	/	1.1µM*	3.5µM*
CN(C)c1ccc(Cc2cc3c(O)ccc(O)c3cc(Cc3ccc(N(C)C)cc3)c2=O)cc1	/	0.95µM*	45µM*	/	/	/	3.5µM*	3.5µM*
CC(C)N1C/C(=C/c2cccnc2)C(=O)/C(=C/c2cccnc2)C1	-3%	-10%	?	2%	-2%	-2%	/	/
CCOc1ccc(S(=O)(=O)NCc2cccs2)cc1C(C)C	/	-3%	-8%	/	/	/	/	/
COc1ncnc2c1ncn2CCCNCc1ccccn1	/	-10%	/	/	/	/	/	/
Cc1ccc(-c2cc(C(=O)N3CC(C)CC(C)C3)c3ccccc3n2)o1 (stereo not given)	/	24µM*	?	/	22µM*	/	25µM*	35µM*
